# Data: article PMC4336329 (PLoS ONE, 2015)
# About 14,000 (4.5%) of roughly 310,000 compounds showed an effect of 50% or more. Effects have a minus sign here. The list comes from a sample in which strong results are over-represented; it also holds similar structures and randomly drawn compounds.
# Target: human ether-à-go-go-related gene (hERG) potassium channel (human, UniProt Q12809)
# Assay: primary screen, population patch clamp on CHO cells stably expressing hERG; higher = less effect of the substance
# 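Note: peak tail current of the secondary pulse compared with the same well before compound.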
# human ether-à-go-go-related gene (hERG) potassium channel, sequence (Q12809 whole entry, looked up): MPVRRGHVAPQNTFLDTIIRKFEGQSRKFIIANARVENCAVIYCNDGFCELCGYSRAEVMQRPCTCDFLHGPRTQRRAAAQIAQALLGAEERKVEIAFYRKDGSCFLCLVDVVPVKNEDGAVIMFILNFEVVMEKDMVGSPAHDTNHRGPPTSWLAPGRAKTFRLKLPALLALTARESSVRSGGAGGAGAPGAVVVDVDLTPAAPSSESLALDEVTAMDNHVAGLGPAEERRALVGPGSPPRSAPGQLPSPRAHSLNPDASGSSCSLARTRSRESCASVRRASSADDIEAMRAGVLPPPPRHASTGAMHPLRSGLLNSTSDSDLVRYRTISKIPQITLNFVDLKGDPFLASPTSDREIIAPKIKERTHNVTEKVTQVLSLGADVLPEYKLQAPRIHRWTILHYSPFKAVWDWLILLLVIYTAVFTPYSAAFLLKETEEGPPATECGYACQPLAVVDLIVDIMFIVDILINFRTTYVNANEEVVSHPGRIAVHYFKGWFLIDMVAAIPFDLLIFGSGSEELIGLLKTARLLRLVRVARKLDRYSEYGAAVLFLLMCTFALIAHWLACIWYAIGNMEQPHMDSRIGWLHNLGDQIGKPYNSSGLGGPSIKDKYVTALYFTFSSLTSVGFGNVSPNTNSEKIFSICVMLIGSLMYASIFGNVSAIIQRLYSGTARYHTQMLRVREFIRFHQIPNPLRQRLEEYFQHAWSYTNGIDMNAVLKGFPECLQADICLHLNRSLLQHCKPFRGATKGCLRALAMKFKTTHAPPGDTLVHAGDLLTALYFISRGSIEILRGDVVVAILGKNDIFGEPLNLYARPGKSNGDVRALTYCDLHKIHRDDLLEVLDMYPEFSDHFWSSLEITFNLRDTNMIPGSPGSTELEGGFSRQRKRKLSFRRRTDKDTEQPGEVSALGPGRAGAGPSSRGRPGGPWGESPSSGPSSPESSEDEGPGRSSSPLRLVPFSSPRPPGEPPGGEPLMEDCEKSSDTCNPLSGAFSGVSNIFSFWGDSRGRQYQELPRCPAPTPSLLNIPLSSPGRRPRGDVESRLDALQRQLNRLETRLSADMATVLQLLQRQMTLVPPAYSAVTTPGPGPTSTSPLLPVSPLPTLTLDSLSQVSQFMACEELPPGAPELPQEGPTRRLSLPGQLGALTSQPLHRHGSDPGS
row,SMILES,"hERG current change (%, negative = inhibition) at 10uM [%]"
1,Cn1c(/C(C#N)=C/c2ccc(-c3ccc(S(N)(=O)=O)cc3)o2)nc2ccccc21,-38.1
2,O=C(C1CCCN(S(=O)(=O)c2cc(Cl)ccc2Cl)C1)N1CCOCC1 (stereo not drawn),-33.2
3,O=C(Nc1nccs1)c1ccc(F)c(S(=O)(=O)N2CCOCC2)c1,-18.8
4,COc1ccc(CNC(=O)CN(Cc2ccc(C)cc2)S(=O)(=O)c2ccc(Cl)cc2)cc1,-50.9
5,Nc1ccc2c(c1)ncn2CCCn1cnc2cc(N)ccc21,-14.7
6,CC(=O)Nc1ccc(S(=O)(=O)N2CCN(c3nc(C)cc(C)n3)CC2)cc1,5.68
7,COc1ccccc1CN1C[C@@H]2C[C@@H](c3cccc(C)c3)N3CCC[C@@]23C1=O,-37
8,Cn1c(=O)c(C(=O)CN2CCN(Cc3ccc4c(c3)OCO4)CC2)c(N)n(Cc2ccccc2)c1=O,-66.8
9,CC(C)(CN1CCCC1)NS(=O)(=O)c1ccccc1.Cl,24.7
10,C[C@]12CC[C@@H]3c4ccc(O)cc4[C@@H](O)C[C@H]3[C@@H]1CC[C@@H]2O,10.4
11,O=C(Nc1ccc(F)cc1F)C1CCN(c2ncnc3c2sc2cccc(F)c23)CC1,3.98
12,CCOC(=O)c1c(C)n(CC(O)CN(CC)CC)c2cc(Br)c(OC)cc12.Cl (stereo not drawn),-26.9
13,CCN(CC)CCn1c(=S)[nH]c2ccc(Br)cc2c1=O,-66.7
14,COc1ccccc1N1CCN(C(=O)C2CCCN(S(=O)(=O)c3ccc(C)cc3)C2)CC1 (stereo not drawn),-38.3
15,O=C(Nc1ccc(N2CCOCC2)c(Cl)c1)c1ccc2c(c1)OCCO2,-0.379
16,CN1CCN(C(=O)C2=C[C@H](c3coc4ccccc4c3=O)C[C@H](OCc3ccc(CO)cc3)O2)CC1,-41.1
17,Cc1ccc2cccc(S(=O)(=O)Nc3c(C)n(C)n(-c4ccccc4)c3=O)c2n1,-0.878
18,CCOC(=O)N1CCC(n2c(SCC(=O)Nc3ccccc3OC)nc3ccccc3c2=O)CC1,-66.4
19,CCCNC(=O)c1onc(CS(=O)(=O)c2cccc(OC)c2)c1C(=O)NCCC,-12.5

row,SMILES,"hERG current change (%, negative = inhibition) at 10uM [%]"
1,COc1c(Cl)cc(Cl)cc1C(=O)Nc1ccc(NC(=O)c2cccs2)cc1,13.2
2,COc1ncccc1C(=O)N1CCCC(N2CCN(c3ccc(F)cc3)CC2)C1 (stereo not drawn),-26.7
3,COCCNC(=O)Cn1nc(-c2ccc(Cl)cc2)c2ccccc2c1=O,8.83
4,Cc1nn(C(C)C(=O)NC2CCC(C)CC2)c(=O)c2nn(-c3ccccc3)c(C)c12 (stereo not drawn),-28.3
5,O=C(c1ccncc1)N1CCN(C(=O)c2cccs2)CC1,6.46
6,O=C(Nc1ccc(F)cc1F)N1CCCN(CCOc2ccccc2)CC1,-45.2
7,Br.CCCn1c(=N)n(CC(=O)OCC)c2ccccc21,-4.66
8,COCc1cc(CN2CCN(Cc3ccsc3)C(CCO)C2)ccc1OC (stereo not drawn),-82.9
9,CCN(CC(=O)Nc1ccc2c(c1)OCCO2)C(=O)/C=C/c1ccc(F)cc1,-7.2
10,N=c1c(C(=O)NCCN2CCOCC2)cc2c(=O)n3ccccc3nc2n1Cc1ccc(F)cc1,-76.5
11,CC(C)c1c(C(=O)N/N=C/c2ccsc2)nnn1-c1nonc1N,23.8
12,COc1cccc(CNC(=O)CCC2CCCN(C(=O)CCc3c(C)noc3C)C2)c1 (stereo not drawn),-2.56
13,CCN(CCn1cccn1)C(=O)c1cc(COc2ccc(F)cc2Cl)on1,-15.4
14,CCN1CCc2c(sc(N)c2C#N)C1,5.55
15,Cc1ccc(N2CC(C(=O)OCc3ccccc3)CC2=O)cc1 (stereo not drawn),-15.6
16,COc1ccccc1CN(Cc1ccco1)S(=O)(=O)c1ccc(-n2cnnn2)c(OC)c1,7.21
17,C=CCNc1nnc(Cc2ccc(C(C)C)cc2)c(=O)[nH]1,-0.924
18,COc1ccc(CCn2c(=N)c(C(=O)NC3CCCC3)cc3c(=O)n4ccccc4nc32)cc1,-81.9
19,Cc1ccc(OCC(=O)OC(C)CN2CCCCC2)cc1.Cl (stereo not drawn),12.2

row,SMILES,"hERG current change (%, negative = inhibition) at 10uM [%]"
1,N#Cc1cc2c(=O)n3ccccc3nc2n(Cc2cccnc2)c1=O,-21
2,Cc1ccc(CN2CCN(Cc3ccccn3)CC2CCO)cc1 (stereo not drawn),-47.9
3,CCOC(=O)c1[nH]nc2c1C(=O)N(Cc1ccccc1)C2=O,6.13
4,CN(C)CCCN(C(=O)c1ccc(S(=O)(=O)N2CCOCC2)cc1)c1nc2ccc(F)cc2s1.Cl,-58.7
5,O=C(NCCCn1ccnc1)c1cn(-c2ccccc2)nc1-c1ccc(F)cc1,-64
6,COc1cc(C(C(=O)NC(C)(C)C)N(Cc2ccccc2)C(=O)c2cnccn2)cc(OC)c1OC (stereo not drawn),5.8
7,CN(C)c1nc(N2CCN(c3ccccc3)CC2)c(C#N)c(=O)o1,-16.9
8,Cc1ccc(Cn2nc(C)c(NC(=O)CCCn3nc(C)c([N+](=O)[O-])c3C)c2C)cc1,-10.9
9,CCOc1ccc(CNCc2ccccc2Cl)cc1.Cl,-55.3
10,O=C1OC(CC(=O)N(Cc2nnc(-c3ccccc3Cl)o2)C2CC2)c2ccccc21 (stereo not drawn),-40.3
11,O=C(NCCc1c[nH]c2ccccc12)C(F)(F)F,3.79
12,CNC(=O)c1csc(Cc2c(Cl)sc3ccc(Cl)cc23)n1,-2.3
13,CCOC(=O)Cn1c(=O)c2c(nc3n2CCCCN3c2ccc(C)cc2)n(C)c1=O,-19.5
14,CC1CC(C)CN(C(=O)CCC(=O)Nc2nnc(C(C)C)s2)C1 (stereo not drawn),12.6
15,O=C(Nc1nc(-c2ccc(Cl)cc2)cs1)c1cccnc1,5.68
16,CC(C)C(OC(=O)CN1C(=O)COc2ccccc21)C(=O)NC1CCCCC1 (stereo not drawn),-9.89
17,COc1cccc(NC(=O)c2cccc(OC)c2OC)c1,-0.56
18,CS(=O)(=O)N1CCN(c2ccccc2NC(=O)c2ccc(Br)o2)CC1,-36.3
19,Cc1ccc(NC(=S)NC2CC3CCCC(C2)N3Cc2cccs2)cc1 (stereo not drawn),-56.5
